RN4220 kill = S. aureus RN4220 growth inhibition | OD600, 16 h | actives 0.33% (n = 330,000) | inhibition, % (no concentration beside the values); in the data active means inhibition above about 85%
BJeLR viability = BJeLR cell viability loss; AID 1554; actives 0.17% (n = 300,000); inhibition, % (test concentration not listed); BJeLR (HRASV12) viability, CellTiter-Glo ATP luminescence, 48 h; in the data active means inhibition above about 50%
PrP UTR inh = suppresses PrP 5' UTR mRNA reporter expression. inhibition, % (concentration not given with the values). AID 488862. actives 0.35% (n = 340,000). cell-based PrP 5' UTR mRNA reporter, plate reader; in the data active means inhibition above about 52%
ugtP null kill = compounds lethal to S. aureus RN4220 ugtP deletion mutant. OD600 growth, 16 h. growth inhibition, % (no concentration beside the values). actives 0.54% (n = 330,000); in the data active means growth inhibition above about 68%
Yp Topo-I inh = blocks Yersinia pestis topoisomerase I activity. Y. pestis Topo-I cleavage product accumulation, plate reader. activity, % at 10 µM. actives 0.064% (n = 360,000). AID 504884; in the data active means activity above about 50%, passing the limit was not always enough
PfHsp40 rescue = restores yeast growth despite PfHsp40 toxicity; growth rescue, % at 12.5 µM; S. cerevisiae expressing PfHsp40, growth rescue, ATP luminescence; actives 0.68% (n = 340,000); in the data active means growth rescue above about 28%, passing the limit was not always enough;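 further: yeast W303a lacking pdr1 and pdr3 grown in galactose medium; growth measured after three days at 30 °C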
Of the large screens only hits and unclear results are named; the others gave an inactive call. Shown are actives, neighbours in structure and some others; about 1.4% of the full set was active somewhere.

Cc1cccc(NC(=O)c2cnc3n(c2=O)CCS3)c1	none
CN(C)CCCNC(=O)c1ccc(-c2nc(-c3ccc(Cl)cc3)cs2)cc1	ugtP null kill 84
Cc1cc(N/N=C/c2ccccc2[N+](=O)[O-])nc(-n2nc(C)cc2C)n1	PfHsp40 rescue 55 (no result: RN4220 kill, ugtP null kill)
O=C1CCC(O)CCN1CCC(Sc1ccc(Br)cc1)c1ccccc1 (stereo not drawn)	none (no result: BJeLR viability, PrP UTR inh, Yp Topo-I inh, PfHsp40 rescue)
CC1CN(C(C)CO)C(=O)c2cccc(NC(=O)Nc3ccc4c(c3)OCO4)c2OC1CN(C)C(=O)Nc1ccccc1 (stereo not drawn)	none (no result: BJeLR viability, PrP UTR inh, Yp Topo-I inh, PfHsp40 rescue)
O=C(c1ccc(-c2ccccc2)c(F)c1)C1CCCN(C(=O)c2cncs2)C1 (stereo not drawn)	PfHsp40 rescue 412.0
Nc1ncnc2c1nc(Br)n2C1OC2COP(=O)(O)OC2C1O (stereo not drawn)	none (no result: BJeLR viability, PrP UTR inh, Yp Topo-I inh, PfHsp40 rescue)
CC(=O)n1cc(C2C=C(C(=O)Nc3ccccc3)OC(OCc3ccc(CO)cc3)C2)c2ccccc21 (stereo not drawn)	none (no result: BJeLR viability, PrP UTR inh, Yp Topo-I inh, PfHsp40 rescue)
O=S(=O)(c1ccccc1)[C@@]1(c2ccc(Br)cc2)CC2ON=C(c3ccccc3)C2C1 (stereo partly drawn)	none (no result: BJeLR viability, PrP UTR inh, Yp Topo-I inh, PfHsp40 rescue)
Cc1cccc(CN2CCCN(Cc3ccc(Cl)cc3)S2(=O)=O)c1	Yp Topo-I inh 57
Nc1nonc1C(=O)N/N=C/c1cc(Br)ccc1O	PfHsp40 rescue 168 (no result: RN4220 kill, ugtP null kill, Yp Topo-I inh)
O=C(NC1CCCC1)C(c1ccncc1)N(Cc1ccccc1)C(=O)c1ccc(-c2ccccc2)[nH]1 (stereo not drawn)	none
CCOC(=O)CSc1nc(C(C)C)nc2sc(C)c(C)c12	ugtP null kill 89
CN(C)c1nc(NN=Cc2ccccc2O)nc(Nc2ccc(F)cc2)n1	RN4220 kill 100, ugtP null kill 100 (no result: BJeLR viability, PrP UTR inh, Yp Topo-I inh, PfHsp40 rescue)
Cc1nnc(SCC(=O)c2ccc([N+](=O)[O-])cc2)s1	none
COC(=O)C1=COC(C)C2CN3CC[C@@]4(C(=O)Nc5ccccc54)C3CC12 (stereo partly drawn)	none (no result: BJeLR viability, PrP UTR inh, Yp Topo-I inh, PfHsp40 rescue)
CNC(=S)N/N=C(\C)c1ccc(N2CCOCC2)cc1	PfHsp40 rescue 203.2 (no result: RN4220 kill, ugtP null kill)
C[C@@H]1CC=C[C@H]2[C@H]1C(=O)N(Cc1ccccc1)[C@H]2c1ccc2ccccc2c1/C=C/c1ccccc1	none (no result: RN4220 kill, ugtP null kill)
C#CCOCCOCCOCCNc1nc(N2CCN(C(=O)C(CCCCN)n3cc(CN)nn3)CC2)nc(N2CCN(C(=O)C(CO)n3cc(C(N)C(C)C)nn3)CC2)n1 (stereo not drawn)	none (no result: BJeLR viability, PrP UTR inh, Yp Topo-I inh, PfHsp40 rescue)
CN(C)n1cccc1/C=C(\C#N)S(=O)(=O)c1ccc(Cl)cc1	PfHsp40 rescue 49
CC(C)C(=O)Nc1cccc(NC(=S)NC(=O)c2ccc(Cl)cc2)c1	ugtP null kill 83
Nc1nc2nccc(-c3ccc(Cl)cc3)n2n1	PfHsp40 rescue 185 (no result: BJeLR viability)
COc1ccc(-c2ccc(/C=C3/C(=N)N4C=CSC4=NC3=O)o2)c([N+](=O)[O-])c1	ugtP null kill 94
NC(=O)C1CCN(C2CC(=O)N(c3ccc(F)c(Cl)c3)C2=O)CC1 (stereo not drawn)	PfHsp40 rescue 204
CC1CC2C3CC(F)C4=CC(=O)C=C[C@]4(C)[C@@]3(Cl)C(O)C[C@]2(C)C1C(=O)COC(=O)C(C)(C)C (stereo partly drawn)	none (no result: BJeLR viability, PrP UTR inh, Yp Topo-I inh, PfHsp40 rescue)
CCOC(=O)C(N=Nc1sc(C(=O)OCC)c(C)c1C(=O)OCC)=C(C)O	none (no result: BJeLR viability, PrP UTR inh, Yp Topo-I inh, PfHsp40 rescue)
NC1=NCC(Cc2ccc(O)cc2)N1CCCCC1CCCCC1 (stereo not drawn)	RN4220 kill 101, ugtP null kill 100 (no result: BJeLR viability, PrP UTR inh, Yp Topo-I inh, PfHsp40 rescue)
COc1ccc(-c2ccc3c(c2)C2CC3CCN2Cc2ccc(OC(F)(F)F)cc2)cc1 (stereo not drawn)	ugtP null kill 89 (no result: BJeLR viability)
CCOC(=O)COc1ccccc1/C=C\[N+](=O)[O-]	PfHsp40 rescue 71.4 (no result: RN4220 kill, ugtP null kill)
O=C(C1=CC(C2CCCCC2)CC(OCc2ccc(CO)cc2)O1)N1CCOCC1 (stereo not drawn)	none (no result: BJeLR viability, PrP UTR inh, Yp Topo-I inh, PfHsp40 rescue)
Cc1cc(C(=O)N/N=C/c2ccc([N+](=O)[O-])s2)n[nH]1	none (no result: RN4220 kill, ugtP null kill)
COc1ccc(NC(=O)C=Cc2cc(Br)ccc2OC)cc1	none (no result: BJeLR viability, PrP UTR inh, Yp Topo-I inh, PfHsp40 rescue)
COC(=O)C1CCN(C2CC(=O)N(c3cc(C)cc(C)c3)C2=O)CC1 (stereo not drawn)	PfHsp40 rescue 45
COc1ccc2cnn(Cc3ccccc3)c(=O)c2c1OC	none
O=Cc1cc2ccccc2nc1SCc1ccc(Cl)cc1	BJeLR viability 63
Cc1ccc(C)c(CSc2nnc(CCN)o2)c1	none
CCCC(=O)Nc1ncnc2c1ncn2C1OC2OP(=O)(O)OCC2C1OC(=O)CCC (stereo not drawn)	none (no result: BJeLR viability, PrP UTR inh, Yp Topo-I inh, PfHsp40 rescue)

Screening results: PubChem BioAssay, several laboratories
